Bioassay records: PubChem, National Center for Advancing Translational Sciences (NCATS)
Nrf2 inh – Nrf2 pathway inhibition; A549 ARE-Fluc reporter, luciferase luminescence, 18-24 h; Potency, µM (doses to about 46 µM), usual class: inhibitors; actives 2.1% (n = 360,000); AID 504444; further: nearly all actives have a fitted effect of over 60% in size
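Nrf2 activity is the BugLite luminescence, read 15 min after reagent at room temperature, following CellTiter-Fluor cytotoxicity readout (30 min, 37C). Compound titrations were applied for 18-24 h to 5000 A549 ARE_Fluc cells/well in 5% FBS OPTI-MEM.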
Rango release inh – inhibitors of RanGTP-induced Rango-importin beta complex dissociation. O95149+P62826. Biochemical FRET Rango-importin beta, RanGTP-induced dissociation. Potency, µM (highest dose often 46.1 µM). actives 0.071% (n = 340,000); calls by dose curve; further: nearly all actives have a fitted effect of over 45% in size
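Two FRET readings bracket the reaction: one 5 min after compound meets Rango–importin beta, another 45 min after RanGTP-RCC1 (0.6 uM Ran, 0.2 uM RCC1, 2 mM GTP) is added. Only the second defines inhibition.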
A549 viability – counter-screen for Nrf2 inhibitors: cytotoxicity in A549 cells. A549 ARE-Fluc cells, CellTiter-Fluor viability, 18-24 h. Potency, µM (doses to about 46 µM), actives largely listed as inhibitors. actives 0.16% (n = 390,000)
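Cytotoxicity counterscreen: CellTiter-Fluor fluorescence was measured in A549 ARE_Fluc cells after 18-24 h of compound exposure in a concentration series. The subsequent BugLite luminescent read reports ARE-luciferase activity.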
Rango complex inh – inhibitors of Rango-importin beta complex formation; Q14974; Rango CFP/YFP FRET sensor + importin beta, 45 min; Potency, µM (titrated, usually from 92.2 µM); actives 0.031% (n = 340,000); AID 540263; calls by dose curve; further: nearly all actives have a fitted effect of over 15% in size
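FRET biosensor Rango (snurportin 1 IBB between N-terminal EYFP and C-terminal Cerulean), 50 nM in PBS/1 mM DTT/0.02% Tween-20/0.1% BSA, preincubated 5 min RT with compound; 0.125 microM importin beta added, 45 min RT, CFP/YFP FRET ratio read.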
Nrf2 ARE act – activators of Nrf2 (ARE) signaling; actives 0.31% (n = 410,000); Potency, µM (series often up to 46.1 µM), actives largely listed as activators; AREc32 ARE-luciferase reporter (MCF7-derived line), luminescence, 24 h; AID 624171; further: nearly all actives have a fitted effect of over 65% in size
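Reporter line AREc32 (ARE-Fluc), seeded overnight in OPTI-MEM with 5% FBS; compound pin-transferred, 24 hr at 37 deg C, 5% CO2; luminescent read-out.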
Hits are given with their value; n = inactive; u = inconclusive; x = no result given; ! = not active in a repeat; [ ] = remark or other dose. Most compounds without a hit are left out; they make up all but 2.3% or so of the library. Unless noted, the call rests on the fitted dose curve; in most records, active means well fitted curve in the direction sought with a large enough effect; inconclusive means small, poorly fitted or top-dose-only effect, or another doubt; inactive means no such curve, though single readings can be large; an effect the other way counts as inactive or inconclusive.

SMILES | Nrf2 inh | Rango release inh | A549 viability | Rango complex inh | Nrf2 ARE act
COc1cc(NC2CCCCC2O)c2nc(-c3ccc(Cl)cc3)ccc2c1 (centres undefined) | u | u | 9.2µM | u | n
CCOc1ccc(NC(=O)CN(C)C(=O)CCCOc2ccc(Cl)c(C)c2)cc1OCC | 21µM | n | u | n | n
CCOc1ccc(C(=O)Nc2ccc(C(=O)OCc3cc(=O)n4c(C)csc4n3)cc2)cc1 | x | x | u | x | n
CCOc1cccc2cc(-c3nnc(NCc4ccc5c(c4)OCO5)s3)c(=O)oc12 | n | 1.3µM | n | u | n
CCCCn1c(SCc2nnc(-c3ccccc3)o2)nc2c1c(=O)n(C)c(=O)n2C | 10.3µM | n | n | n | n
Cc1c(Cl)cccc1NC(=O)CSc1nc(=O)[nH]c2c1CCC2 | x | x | n | x | n
O=C(Nc1cccc(Br)c1)c1ccc(CN2CCc3ccccc3C2)cc1 | 8.2µM | n | n | n | n
CC(=O)c1ccc(NC(=O)CSc2nc3nn(-c4ccccc4)c(=O)c-3c3n2CCCCC3)cc1 | n | n | n | n | n
COc1ccc(NS(=O)(=O)c2ccccc2C(=O)O)cc1 | n | x | n | x | x
Brc1ccc(-c2csc3[n+]2CCCCC3)cc1 | 16.4µM | n | n | n | n
Cc1nnc(N2C(=O)C(O)=C(C(=O)c3ccco3)C2c2ccc(C(C)(C)C)cc2)s1 (centres undefined) | u | 26µM | n | u | n
CCOc1ccc(NC(=O)CC2C(=O)N(c3ccccc3)C(=O)N2CCc2cccs2)cc1 (centres undefined) | n | n | n | n | n
NC(=O)C1(Nc2ccc(-c3ccc(Br)cc3)cc2)CCCC1 | n | n | n | n | n
COc1ccccc1C(=O)Nc1ccc(S(=O)(=O)N2CCCCC2c2cccnc2)cc1 (centres undefined) | 16.4µM | n | n | n | n
COc1ccccc1/C=C/C(=O)NCCc1ccccn1 | u | n | n | n | n
COc1ccc(/C=C/c2ccncc2)cc1 | u | n | n | n | n
O=C(NCc1ccccc1Cl)c1ccc2c(c1)ncn2-c1cccc(F)c1 | x | x | n | x | n
CN1CC(c2ccccc2Cl)C2(COc3ccccc3C2=O)C12C(=O)Nc1ccccc12 (centres undefined) | 21µM | n | n | n | n
O=C(COc1ccccc1)Nc1ccc(N2CCN(C(=O)c3ccco3)CC2)cc1 | n | n | n | n | n
CCN1CCN(C(=O)c2cc3c(s2)-c2ccccc2S(=O)(=O)C3)CC1 | n | n | n | n | n
CN(C)c1ccc2nc3ccc(=[N+](C)C)cc-3sc2c1 | 12µM | n | u | n | n
C[C@H](NC(=O)c1[nH]cnc1C(=O)Nc1ccc(Cl)cc1)c1ccccc1 | 18µM | n | n | n | n
O=[S+]([O-])(c1cc2ccccc2o1)N1CCN([S+](=O)([O-])c2c(F)cccc2F)CC1 | n | x | n | x | x
Cc1ccccc1NC(=S)NC(=O)/C=C/c1ccco1 | u | n | n | n | 18µM
COc1ccc(CCNC(=O)COc2ccc(N(C)S(=O)(=O)c3ccc(C)cc3)cc2)cc1OC | 26µM | n | n | n | n
SMILES | Nrf2 inh | Rango release inh | A549 viability | Rango complex inh | Nrf2 ARE act
CCOC(=O)N1CCN(c2ccc(S(=O)(=O)N3CCC(C)CC3)cc2[N+](=O)[O-])CC1 | 18.4µM | n | n | n | n
COc1ccc(N=Nc2nc(-c3ccccc3)c(-c3ccccc3)[nH]2)cc1 | n | n | u | n | n
O=C(Nc1ccc(F)cc1)Nc1ccc2snnc2c1 | 23µM | x | n | x | n
Cc1cccc(S(=O)(=O)N2CCN(S(=O)(=O)c3ccc4c(c3)OCCO4)CC2)c1 | n | x | n | x | x
Cc1cc(C)cc(OCC(=O)O/N=C(\N)c2cccnc2)c1 | u | n | n | n | n
c1cc2c(cc1C1=NNC(=NC3CC3)SC1)OCCO2 | 2.3µM | n | n | n | n
Cc1ccc(C(=O)c2cccc(N)c2)cc1C | 5.8µM | n | n | n | n
COc1ccc(CN(C)C(=O)C2CCN(S(=O)(=O)c3cccs3)CC2)cc1F | n | n | n | n | n
Cc1cc(OCCCCOc2ccc(S(N)(=O)=O)c(C)c2)ccc1S(N)(=O)=O | 12µM | n | n | n | n
O=C(O)c1ccccc1C(=O)Nc1ccc(Oc2ccccc2)cc1 | n | n | n | n | n
Nc1nonc1-n1nnc(C(=O)N/N=C/c2ccccc2)c1CN1CCc2ccccc21 | n | n | n | n | n
N#Cc1nnn(-c2ccc(Cl)cc2)c1N | n | n | n | n | n
O=C1C(N2CCOCC2)=C(n2nnc3ccccc32)C(=O)c2ccccc21 | 23µM | n | 23µM | n | n
COC1=C(Nc2ccc(C)cc2)C(=O)c2ccccc2C1=O | 16µM | n | u | n | n
Cc1ccc(-c2ccc(=O)n(CC(=O)NC(C)c3ccccc3)n2)cc1 (centres undefined) | x | x | n | x | n
C=CCOc1ccccc1CN(C(=O)CCl)c1ccc2c(c1)OCO2 | n | n | n | n | 22µM
Cc1ccc(-c2csc(=Nc3cccnc3)n2CCCN2CCCC2=O)cc1C | u | n | n | n | n
CCn1c(CSCc2ccc(C)cc2)nnc1SCC(=O)N1CCN(c2ccccc2)CC1 | 21µM | n | u | n | n
C=CCSC(=C(C#N)C#N)c1cc2c([nH]1)CCCC2 | u | 16.4µM | n | u | u
CCN(CC)S(=O)(=O)c1cccc(S(=O)(=O)c2cccc(S(=O)(=O)N(CC)CC)c2)c1 | 9.2µM | n | n | n | n
O=C(CN1c2ccccc2Sc2ccccc21)NNC(=O)Nc1ccc(Cl)cc1 | 18µM | n | u | n | n
CCC(OC(=O)CN1C(=O)C(=O)c2ccccc21)C(=O)Nc1ccccc1OC (centres undefined) | n | n | n | n | n
O=C1CN(C(=O)c2ccc(S(=O)(=O)N3CCCCC3)cc2)C(c2ccc(F)cc2)c2cc(Br)ccc2N1 (centres undefined) | n[9.27 µM] | x | n | x | n
Cn1c(/C=C/c2ccc(Br)cc2)c([N+](=O)[O-])c(=O)n(C)c1=O | 20.6µM | n | u | n | n
Clc1ccc(-n2cc(-c3ccc(Br)cc3)[n+]3c2CCCCC3)cc1 | n | n | n | n | n
CC(C)C[C@H](NC(=O)c1nc[nH]c1C(=O)N[C@@H](CC(C)C)C(=O)OC(C)(C)C)C(=O)OC(C)(C)C | 25.9µM | n | u | n | n
COc1ccc(CNC(=O)CSc2ccc(Br)cc2)cc1OC | 23µM | n | n | n | n
O=[N+]([O-])c1ccc(O)c(-c2cc(C(F)(F)F)nc(-c3ccccc3)n2)c1 | u | n | 8.2µM | n | n
Cc1ccc(OCCCSc2ncccn2)cc1C | u | n | n | n | n
